Source: the supplement of paper PMC7380943
Where a name gives a salt, the structure may show the parent alone.

Legend:
[1] = tested on: CLZ3 (HCA2 human fibroblast dual HR-NHEJ reporter); assay: NHEJ repair efficiency (GFP+ cells) relative to control (log10 fold); higher = more non-homologous end joining; details: 5 µM; doxycycline 0.5 ug/mL
[2] = tested on: CLZ3 (HCA2 human fibroblast dual HR-NHEJ reporter); assay: HR repair efficiency (tdTomato+ cells) relative to control (log10 fold); higher = more homologous recombination; details: 5 µM; doxycycline 0.5 ug/mL
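Wherever HR repair efficiency (tdTomato+ cells) relative to control is given: compound given one day before doxycycline, which switches on I-SceI endonuclease expression to create double-strand breaks within the integrated reporter.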
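Wherever NHEJ repair efficiency (GFP+ cells) relative to control is given: compound given one day ahead of doxycycline, which switches on I-SceI endonuclease to cut the chromosomally integrated reporter and create DSBs.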

Compound | NHEJ repair efficiency (log10) [1] | HR repair efficiency (log10) [2]
c1cc2c(cc1[C@H]1OC[C@H]3[C@@H]1CO[C@H]3c1ccc3c(c1)OCO3)OCO2 [Asarinin] | -0.271 | -0.223
CCCC[N+]1(C)[C@@H]2C[C@@H](OC(=O)[C@H](CO)c3ccccc3)C[C@H]1[C@@H]1O[C@@H]12 (stereo partly specified) [Scopolamine Butylbromide] | -0.172 | 0.0357
O=c1ccc2cc(O[C@@H]3O[C@H](CO)[C@@H](O)[C@H](O)[C@H]3O)c(O)cc2o1 [Aesculin] | 0.023 | 0.148
O=c1ccc2cc(O[C@@H]3O[C@H](CO)[C@@H](O)[C@H](O)[C@H]3O)c(O)cc2o1 [Esculin Sesquihydrate] | 0.0261 | 0.046
c1c2c(cc3c1OCO3)-c1cc3ccc4c(c3c[n+]1CC2)OCO4 [Coptisine Chloride] | -0.16 | 0.0577
COc1ccc(Cc2nccc3cc(OC)c(OC)cc23)cc1OC [Papaverine hydrochloride] | -0.296 | -0.22
N#C/C=C1/C=C[C@@H](O)[C@H](O)[C@H]1O[C@@H]1O[C@H](CO)[C@@H](O)[C@H](O)[C@H]1O [Lithospermoside] | 0.0837 | 0.0424
COc1cc2c3c(c1OC)-c1ccccc1C[C@H]3N(C)CC2 [Nuciferine] | 0.114 | 0.137
